Among the test systems are NCI-H23 lung; NCI-H226 lung; NCI-H322M lung; HOP-62 NSCLC; NCI-H460 lung; HOP-92 NSCLC; NCI-H522 lung; A549/ATCC NSCLC; 786-0 renal; COLO 205 colon.
Common to all, as to experiment: NCI-60 one-dose screen, 48 h (100 = growth as untreated, 0 = no growth, -100 = all killed)
Common to all, as to details: 10 µM unless noted

The panel holds about 83,000 compounds, 20% with a hit somewhere; the sample as a whole holds those more often.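 Single-concentration screen, 48 h exposure, 96-well plates. Endpoint: percent growth. Below 10 = active.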 Values without a mark were called inactive. The source made the active and inactive calls.

For the compound `COc1ccc(C(=O)c2cc(OC)c(OC)c(OC)c2)cc1OC(=O)C(Cl)(Cl)Cl`, the growth with NCI-H23 lung is 26.9%; in the assay with NCI-H226 lung, 95.4%; in the assay with NCI-H322M lung it was 38.4%; with HOP-62 NSCLC, 17.3%; in the assay on NCI-H460 lung it was 5.08% (active); in the assay with HOP-92 NSCLC, 50.3%. In addition, the growth with NCI-H522 lung was -13.3% (active); with A549/ATCC NSCLC, 19%; in the assay on 786-0 renal, 20.9%; with COLO 205 colon, 13%.
For the compound `O=C(/C(=C/c1ccc([N+](=O)[O-])cc1)SCc1ccc(F)cc1)c1ccc(Cl)cc1`, the growth with NCI-H23 lung is 58.9%; in the assay with NCI-H226 lung, 64.6%; in the assay on NCI-H322M lung, 98.1%; in the assay on HOP-62 NSCLC, 76.8%; in the assay with NCI-H460 lung, 82.4%; in the assay on HOP-92 NSCLC it was 69.6%. For the same compound, the growth was -41.4% (active) in the assay with NCI-H522 lung, 86.8% in the assay with A549/ATCC NSCLC, 82.5% in the assay on 786-0 renal and 64% with COLO 205 colon.
Turning to `C=C(C)[C@@H]1CC[C@]2(C(=O)NCCCO)CC[C@]3(C)[C@H](CC[C@@H]4[C@@]5(C)CCCNC(C)(C)[C@@H]5CC[C@]43C)[C@@H]12`, the growth is 77.3% in the assay with NCI-H23 lung; 79.8% in the assay with NCI-H226 lung; 78.6% in the assay on NCI-H322M lung; 89.9% in the assay with HOP-62 NSCLC; 68.9% in the assay with NCI-H460 lung; 58.1% in the assay with HOP-92 NSCLC. The growth in the assay on NCI-H522 lung is 88%; with A549/ATCC NSCLC, 73.1%; with 786-0 renal, 85.6%; in the assay on COLO 205 colon, -62.6% (active).
Consider `c1ccc(-c2n(Cc3ccc4ccccc4n3)cc[n+]2Cc2ccc3ccccc3c2)cc1`, for which the growth in the assay on NCI-H23 lung was 2.93% (active); in the assay with NCI-H226 lung, 9.5% (active); in the assay with NCI-H322M lung, 23.6%; in the assay with HOP-62 NSCLC it was 16.5%; in the assay with NCI-H460 lung, 6.08% (active); in the assay on HOP-92 NSCLC, -32.4% (active). The growth in the assay on NCI-H522 lung was 2.04% (active); with A549/ATCC NSCLC, 45.3%; with 786-0 renal it was 26.2%; in the assay on COLO 205 colon it was -77.5% (active).
Consider `Cc1c(Cl)cccc1NC(=O)c1sc2nc3c(cc2c1N)COCC3`, for which the growth was 36.4% in the assay on NCI-H23 lung; 76.1% in the assay with NCI-H226 lung; 60.6% in the assay on NCI-H322M lung; 24.5% with HOP-62 NSCLC; 15.6% in the assay with NCI-H460 lung; 36.3% in the assay on HOP-92 NSCLC. The growth is 17.3% in the assay on NCI-H522 lung, 45.9% with A549/ATCC NSCLC, 25.9% with 786-0 renal and 24.1% in the assay with COLO 205 colon.
Turning to `O=C1C(Cl)=C(NCCCN(CCCNC2=C(Cl)C(=O)c3ccccc3C2=O)C2=C(Cl)C(=O)c3ccccc3C2=O)C(=O)c2ccccc21`, the growth was -13.5% (active) in the assay on NCI-H23 lung; 88.1% in the assay on NCI-H226 lung; 61.5% with NCI-H322M lung; 102% in the assay with HOP-62 NSCLC; 39.2% with NCI-H460 lung; 87.9% in the assay with HOP-92 NSCLC. Besides, the growth in the assay on NCI-H522 lung was 73.8%; with A549/ATCC NSCLC, 45.6%; in the assay on 786-0 renal, 90.5%; in the assay with COLO 205 colon it was -13.8% (active).
Take `O=CN1N=C(c2ccc(Cl)cc2)CC1c1cccc(Nc2ccnc3cc(C(F)(F)F)ccc23)c1` (stereo not given): the growth in the assay with NCI-H23 lung is 50.6%; in the assay on NCI-H226 lung, 61.9%; with NCI-H322M lung, 82.4%; in the assay on HOP-62 NSCLC it was 67.1%; in the assay with NCI-H460 lung, 57.9%; in the assay with HOP-92 NSCLC it was 66.3%. The growth in the assay on NCI-H522 lung was 57%; with A549/ATCC NSCLC, 61.4%; with 786-0 renal, 81.5%; in the assay with COLO 205 colon it was 60.1%.
In the case of `COc1ccc2nc(-c3ccc(Cl)cc3)cc(-c3nnc(SCC(=O)Nc4ccc(/C(C)=N\O)cc4)o3)c2c1`, the growth is 2.74% (active) with NCI-H23 lung; 22.8% with NCI-H226 lung; 57.4% with NCI-H322M lung; 60% in the assay with HOP-62 NSCLC; -31.2% (active) with NCI-H460 lung; 19.1% in the assay with HOP-92 NSCLC. The growth with NCI-H522 lung is 9.31% (active); in the assay on A549/ATCC NSCLC, -9.66% (active); in the assay on 786-0 renal it was 25.9%; with COLO 205 colon it was 56.1%.
With `COCCOC(=O)COc1ccc(OC)cc1`, the growth in the assay with NCI-H23 lung is 105%; in the assay on NCI-H226 lung, 97.3%; in the assay on NCI-H322M lung it was 94.9%; in the assay on HOP-62 NSCLC it was 111%; in the assay on NCI-H460 lung, 108%; with HOP-92 NSCLC, 98.3%. In addition, the growth is 115% with NCI-H522 lung, 99.2% in the assay on A549/ATCC NSCLC, 109% with 786-0 renal and 115% with COLO 205 colon.
With `C#C[C@@]1(O)[C@@H](CO)O[C@@H](n2ccc3c(N)ncnc32)[C@@H]1O`, the growth was -20.7% (active) in the assay on NCI-H23 lung; -54.4% (active) in the assay with NCI-H226 lung; 14.5% in the assay on NCI-H322M lung; 4.56% (active) in the assay on HOP-62 NSCLC; 0.612% (active) with NCI-H460 lung; -15.8% (active) in the assay with HOP-92 NSCLC. Further, the growth with NCI-H522 lung is -18.4% (active); with A549/ATCC NSCLC, -19.4% (active); with 786-0 renal, 4.14% (active); in the assay on COLO 205 colon, -55.2% (active).
In the case of `COc1ccc(-n2cc(COc3ccc4c5ccnc(C)c5n(CC(C)C)c4c3)nn2)cc1`, the growth with NCI-H23 lung is 61.9%; in the assay with NCI-H226 lung, 52.3%; in the assay with NCI-H322M lung it was 88.7%; in the assay with HOP-62 NSCLC it was 56.6%; in the assay on NCI-H460 lung, 69.5%; in the assay with HOP-92 NSCLC, 44.9%. Besides, the growth with NCI-H522 lung was 37.3%; in the assay with A549/ATCC NSCLC it was 67.1%; in the assay with 786-0 renal, 73.9%; in the assay on COLO 205 colon, 68.6%.
Consider `COC(=O)/C=C1\SC(=Nc2cccc(OC)c2)N(CCc2c[nH]c3ccccc23)C1=O`, for which the growth with NCI-H23 lung is 67.9%; in the assay on NCI-H226 lung it was 98.2%; in the assay on NCI-H322M lung, 76.8%; in the assay on HOP-62 NSCLC it was 53%; with NCI-H460 lung, 80.7%; in the assay with HOP-92 NSCLC it was 46.6%. The growth was 28.4% with NCI-H522 lung, 61.4% in the assay with A549/ATCC NSCLC, 76.7% with 786-0 renal and 75.8% in the assay with COLO 205 colon.
